HCV inhibitor – blocks hepatitis C virus. Huh7.5.1 HCVcc-Cre infection, luciferase reporter, 44 h. Potency, µM (top dose mostly 41.8 µM), without a hit: at the top dose activity change, negative = inhibition, most hits filed as inhibitors. 3.4% of 340,000 active. AID 651820; active = well fitted inhibition curve with a large enough effect; inconclusive = small, poorly fitted or top-dose-only effect, or another doubt; inactive = no such curve, though single readings can be large or run the other way; note: potency is the fitted concentration of half-maximal effect
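Luciferase read-out (15 sec integration) after a 15 min room-temperature substrate step quantifies HCVcc-Cre infection. Cells, 1,000 per well, had compound added 4 h post-plating, then virus at ~0.5 moi, and were cultured 44 h.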
HCMV antiviral – inhibitors of human cytomegalovirus; HFF cells, HCMV-luciferase reporter, 72 h; active compounds read low; 4.5% of 410,000 active; activity change, negative = inhibition, % at 57.5 µM; in the data active = activity change below about -60%; inconclusive = no clear call, values can overlap the other calls; inactive = above about -39%
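HFF cells seeded 16 h at 37C, treated with compounds, infected with luciferase-reporter HCMV at MOI 1 PFU/cell; luciferase read at 72 h post infection, normalized to buffer-only and Salinomycin controls.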
FMDV inh – foot and mouth disease virus antiviral activity | Potency, µM (series often up to 57.9 µM), for the others: at the top dose activity change, negative = inhibition, actives largely listed as inhibitors | AID 1159524 | FMDV antiviral cell-based qHTS | 1.2% of 410,000 active; calls by dose curve; tested in HEK293T cells; note: read-out not given here; potency is the fitted concentration of half-maximal effect; nearly all actives have a fitted effect of over 45% in size
MARV entry inh – inhibitors of Marburg virus binding or cell entry. 1.8% of 300,000 active. Potency, µM (titrated, usually from 37.8 µM), for inactives: top-dose activity change, negative = inhibition, actives largely listed as inhibitors. Marburg virus pseudotyped entry inhibition, cell reporter; calls by dose curve; tested in HEK293 cells; note: potency is the fitted concentration of half-maximal effect
Lassa entry inh – Lassa virus entry inhibition | Lassa virus pseudotype entry inhibition, cell reporter | Potency, µM (titrated, usually from 37.9 µM), for inactives: at the top dose activity change, negative = inhibition, actives largely listed as inhibitors | 1.2% of 300,000 active | AID 540256; calls by dose curve; tested in HEK293 cells; note: potency is the fitted concentration of half-maximal effect; nearly all actives have a fitted effect of over 50% in size
* hit, by the source's call; ? = inconclusive; · = no result given; ! = not active in a repeat; [ ] = remark or other dose. Shown are actives, neighbours in structure and some others; about 7.9% of the full set was active somewhere. % is set by controls: 0 for no effect and ±100 for the full control effect.

SMILES	HCV inhibitor	HCMV antiviral	FMDV inh	MARV entry inh	Lassa entry inh
CCN(C)C(=O)C1=COC2=NC(=O)N(Cc3cccc(Cl)c3)CCN12	·	-7.1	·	·	·
CC(=O)Nc1ccc(NC(=O)CCS(=O)(=O)c2ccc3c(c2)oc(=O)n3C)cc1	8.1%	-13.3	-4.4%	·	·
CC1CCN(S(=O)(=O)c2cn(CC(=O)Nc3ccc(F)c(Cl)c3)c(=O)c3ccccc23)CC1	·	-62.8*	0.3%	?	?
Cc1ccc(NC(=O)C(=O)NCCOc2ccc(Cl)cc2)c(C)c1	-4.6%	-16.5	?	7.6%	-11.7%
Cc1ccc(Nc2nc(C)c(NC(=O)c3ccc(C)cc3)c(Nc3ccc(C)cc3)n2)cc1	·	-62.7*	-25.7%	?	-21.1%[46.1 µM]
Cn1c(=O)c2c(nc(SCCN3CCCCC3)n2Cc2ccccc2)n(C)c1=O	?	71.5	-18.2%	?	3.9%
CCCCCn1c(=O)[nH]c2cc(C(=O)NCc3ccc4c(c3)OCO4)ccc2c1=O	-13.6%	?	-6.0%	-16.7%	?
O=C(C1CCC1)N1CCCc2cc(S(=O)(=O)N3CCN(c4ccccc4)CC3)ccc21	?	0.0	?	·	11.2µM*
COc1ccc2oc3cc(C)[n+]([O-])c(-c4ccc(C)cc4)c3c2c1	?	-92.9*	25.1µM*	?	?
CC1CN(C(=O)c2scc3c2OCCO3)CC(C)O1 (stereo not drawn)	8.3%	41.2	-9.6%	20.2%[46.1 µM]	4.9%
Cc1cc(Nc2ccccc2Cl)c2ccccc2n1	?	-73.4*	?	?	?
CCC(CC)C(=O)c1c[nH]c(C(=O)NCc2cccs2)c1	-29.0%	5.0	11.6%	-13.1%[46.1 µM]	2.51µM*
CCN1CCN(C(=O)c2ccc(COc3cccc(Cl)c3)o2)CC1	?	-68.8*	-17.9%	-3.3%[46.1 µM]	?
N#Cc1ccc(CN2CCC3(CC2)CCN(C(=O)c2ccncc2)CC3)cc1	·	·	-16.3%	·	·
CSCCC(NC(=O)c1ccccc1)C(=O)N1CCN(C(c2ccccc2)c2ccccc2)CC1 (stereo not drawn)	12.6µM*	-18.7	?	-28.0%	14.1µM*
O=C(NN=Cc1ccc2c(c1)OCO2)NN=Cc1ccc2c(c1)OCO2	14.5%	5.0	14.2%	?	?
Cc1ccc(-c2cc(C(=O)N/N=C/c3c(C)nn(-c4ccccc4)c3C)[nH]n2)cc1	?	-98.5*	·	-1.7%	·
CC(=O)Nc1ccc(NC2=C/C(=N/S(=O)(=O)c3cccs3)c3ccccc3C2=O)cc1	?	-100.9*	?	5.01µM*	?
OCCCc1cn(-c2ccccc2)c2ccccc12	10µM*	9.8	34.1%	11.5%[46.1 µM]	-3.0%
COc1cc(/C=C/c2cc(C(F)(F)F)[nH]c(=O)n2)cc(OC)c1OC	0.1%	-97.0*	?	?	?
COc1cc(/C=N\NC(=O)CNC(=O)C2COc3ccccc3O2)ccc1O (stereo not drawn)	7.6%	27.7	-22.4%	1.4%	7.6%
N#Cc1ccccc1-c1ccc2ncnc(NCCN3CCOCC3)c2c1	·	·	-5.3%	·	·
COc1cc(C2CC(=O)c3c([nH]c(C(=O)OCCOC(C)C)c3C)C2)cc(OC)c1OC (stereo not drawn)	?	-63.4*	11.2µM*	?	?
Cc1nc(N2CCN(c3ccccc3)CC2)c2c3c(sc2n1)CCC3	·	·	·	1.1%	·
CC(=O)c1c(C)[nH]c(C(=O)OCc2cccc(C)c2)c1C	15.8µM*	-16.4	12.0%	?	?
SMILES	HCV inhibitor	HCMV antiviral	FMDV inh	MARV entry inh	Lassa entry inh
COc1ccc(CNc2ncnc3sccc23)cc1OC	6.31µM*	-10.2	-24.0%	-24.4%[46.1 µM]	?
O=C(NCc1ccccn1)c1cnn(-c2nccc(-c3ccccc3F)n2)c1C1CC1	·	·	13.6%	·	·
COc1ccc(NC(=O)N(C)C[C@H]2Oc3c(NC(=O)c4ccncc4)cccc3C(=O)N([C@H](C)CO)C[C@@H]2C)cc1	13.7%	-1.3	0.0%	·	·
Cc1ccc(NC(=S)NCc2ccccc2)cc1[N+](=O)[O-]	-23.4%	-95.9*	19.0%	7.08µM*	15.8µM*
O=C(CCSCc1ccccc1F)N1CCN(c2ccc(F)cc2)CC1	·	15.5	-10.9%	·	-10.0%[46.1 µM]
O=C1[C@@H](Oc2ccccc2)[C@@H](c2ccccc2)N1c1ccccc1	-1.7%	-11.5	-19.7%	·	·
CCCCCC(=O)N1C[C@H](n2cc(COC(=O)c3ccccc3)nn2)[C@@H](O)C[C@@H]1c1ccc(OC)cc1	·	23.2	-9.4%	·	·
c1ccc(COc2cccc(-c3cc4nc(NCCN5CCOCC5)ccn4n3)c2)cc1	·	0.3	-7.8%	·	·
Cc1ccc(C(=O)OCC(=O)Nc2ccccc2Sc2ccccc2)cc1C	14.7%	-23.0	-16.6%	5.9%	6.1%
COc1ccccc1-c1cc(C(F)(F)F)nc(N2CCCC2)n1	-11.8%	-1.4	2.5%	-1.9%	-23.1%
